In PubChem BioAssay (NCATS):
Inconclusive results are not listed. Activity calls are given as the source filed them. Unless noted, the rule behind the calls is not given here. Positions of bridges follow the written chain, without caps; N, C: chain ends. Non-standard residues stand in square brackets, D forms with d. Residues, ends and D or L forms follow the SMILES beside them. ξ: configuration not given here. *: point of attachment. Octanoyl(6-Me) = CCC(C)CCCCC(=O)*; ξThr(3R) = C[C@@H](O)C(N)C(=O)O; dDab = NCC[C@@H](N)C(=O)O; Dab = NCC[C@H](N)C(=O)O

Experiments:
[1] = qHTS profiling of the MIPE4 collection as inhibitors of Plasmodium falciparum (DD2) proliferation (Rep 2) (AID 743346); settings: P. falciparum Dd2 in erythrocytes, SYBR Green DNA, 72 h; at 28.5 µM unless noted
Procedure, shortened: (§1)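 Erythrocytes infected with P. falciparum (0.3% parasitemia, 2.5% hematocrit) incubated with compounds 72 h at 37 C, 5% CO2. Lysis with saponin/Triton buffer containing SYBR Green I, overnight at room temperature in the dark; DNA fluorescence (485/535 nm) normalised to 0.29 uM artemisinin and DMSO.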

[2] = qHTS profiling of the MIPE4 collection as inhibitors of Plasmodium falciparum (HB3) proliferation (AID 743347);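 note: plate controls were DMSO vehicle wells for no effect and artemisinin wells for full effect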; settings: P. falciparum HB3 in erythrocytes, SYBR Green DNA, 72 h; at 28.5 µM unless noted
Procedure, shortened: as §1

[3] = High-throughput drug toxicity screening in the BPDCN cell line Gen2.2 (AID 1224824); settings: Gen2.2 BPDCN cells; at 45.8 µM (top of the series) unless noted;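 note: cells exposed to compounds for 48 h before reading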
Procedure, shortened: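 Seed 500 exponentially growing Gen2.2 cells/well; add compounds by pin tool; incubate 48 h, 37 °C, 5% CO2; add CellTiter-Glo, 15 min RT; read luminescence. % activity vs DMSO (100%) and bortezomib (0%).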

[4] = High-throughput drug toxicity screening in the BPDCN cell line Cal-1 (AID 1224825); settings: Cal-1 BPDCN cell viability, qHTS; at 45.8 µM (top of the series) unless noted
Procedure, shortened: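 500 Cal-1 cells/well, RPMI + glutamine + 10% FBS (phenol red-free); cpd added by pin tool; 48 h, 37C, 5% CO2; CTG 15 min RT, lumi read. Normalised: DMSO 100%, bortezomib 9.2 uM 0%.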

[5] = qHTS assay for measurement of the activity of small molecule inhibitors on Zika virus induced Caspase-3 activity in human iPSC derived neural progenitor cells (hNPCs) (AID 1224857; active = well fitted curve in the direction sought with a large enough effect; an effect the other way counts as inactive or inconclusive; note: nearly all actives have a fitted effect of over 65% in size; note: potency is the fitted concentration of half-maximal effect; for activity change, negative = inhibition: % of control where 0% means no effect)
Procedure, shortened: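 After overnight (16–20 h) culture at 350 cells/well, hNPCs get compound, then ZIKV 2 FFU/cell one hour later. Six hours on, Caspase-Glo 3/7 is added and luminescence measured.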

[6] = qHTS assay for measurement of the activity of small molecule inhibitors on Zika virus induced Caspase-3 activity in human astrocytoma cells (AID 1224859; active = well fitted curve in the direction sought with a large enough effect; an effect the other way counts as inactive or inconclusive;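 note: plate controls were ZIKV-infected untreated cells for no effect and uninfected cells for full effect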)
Procedure, shortened: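 Inhibition of Zika-induced caspase-3/7 activity: SNB-19 cells, 1 h compound pretreatment, ZIKV 2 FFU/cell for 6 h at 37 C, Caspase-Glo luminescence read-out.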

[7] = qHTS Screen of the MIPE 4.0 Collection Against Ewings Sarcoma (RDES) (AID 1259252; active = well fitted curve in the direction sought with a large enough effect; an effect the other way counts as inactive or inconclusive; note: nearly all actives have a fitted effect of over 35% in size; note: potency is the fitted concentration of half-maximal effect)
Procedure, shortened: (§2)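 After a 4 h attachment period in RPMI/5% FBS, cells were pin-dosed with test compounds; DMSO served as negative and 9.2 uM bortezomib (final) as positive control. Luminescent CellTiter-Glo signal at 48 h defined viability.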

[8] = qHTS Screen of the MIPE 4.0 Collection Against Ewings Sarcoma (TC71) (AID 1259253; active = well fitted curve in the direction sought with a large enough effect; an effect the other way counts as inactive or inconclusive; note: nearly all actives have a fitted effect of over 40% in size; note: potency is the fitted concentration of half-maximal effect)
Procedure, shortened: as §2

[9] = qHTS Screen of the MIPE 4.0 Collection Against Ewings Sarcoma (EW8) (AID 1259255; active = well fitted curve in the direction sought with a large enough effect; an effect the other way counts as inactive or inconclusive; note: nearly all actives have a fitted effect of over 35% in size; note: potency is the fitted concentration of half-maximal effect;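 for viability: 100% = DMSO-treated cells and 0% = medium-only wells without cells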)
Procedure, shortened: as §2

[10] = qHTS profiling of the MIPE4 collection as inhibitors of Plasmodium falciparum (3D7) proliferation (AID 743344);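 note: scaled between DMSO vehicle wells and 0.29 µM artemisinin as full inhibition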; settings: P. falciparum 3D7 in erythrocytes, SYBR Green DNA fluorescence, 72 h; at 28.5 µM unless noted
Procedure, shortened: as §1

[11] = qHTS profiling of the MIPE4 collection as inhibitors of Plasmodium falciparum (DD2) proliferation (AID 743345); settings: P. falciparum Dd2 in erythrocytes, SYBR Green DNA, 72 h; at 28.5 µM unless noted
Procedure, shortened: as §1

[12] = qHTS profiling for inhibitors of Plasmodium falciparum (3D7) proliferation (AID 743322);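 note: infected erythrocytes exposed to compound for 72 h before lysis; 100% = DMSO vehicle wells and 0% = 0.29 µM artemisinin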; settings: P. falciparum 3D7 proliferation; at 28.7 µM (top of the series)
Procedure, shortened: as §1

[13] = qHTS profiling for inhibitors of Plasmodium falciparum (DD2) proliferation (AID 743323); settings: lower = more inhibition; at 28.7 µM (top of the series)
Procedure, shortened: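 SYBR Green fluorescence (ex 485, em 535 nm) of lysed cultures gives parasite DNA content; wells normalized to artemisinin (0.29 uM) and DMSO controls. Infected red cells: 0.3% parasitemia, 2.5% hematocrit, 72 h, 37 C.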

[14] = qHTS profiling for inhibitors of Plasmodium falciparum (HB3) proliferation (AID 743324; active = well fitted curve in the direction sought with a large enough effect; an effect the other way counts as inactive or inconclusive;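 note: 100% = DMSO vehicle wells and 0% = artemisinin-treated control wells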); settings: Plasmodium falciparum HB3 blood-stage proliferation; at 28.7 µM (top of the series)
Procedure, shortened: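 P. falciparum HB3 grown in erythrocytes (0.3% parasitemia, 2.5% hematocrit final) with compound for 72 h at 37 C, 5% CO2. Parasite DNA detected by SYBR Green after saponin/triton lysis overnight; normalized to 0.29 uM artemisinin and DMSO.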

Compound | parasite growth, % of control (lower = inhibition) [1] | growth, % of control [2] | cell viability, % of control (lower = more cytotoxic) [3] | viability (% of control) [4] | Potency [5] | Potency [6] | Potency [7] | Potency [8] | Potency [9] | parasite growth, % of DMSO control [10] | parasite growth remaining, % of DMSO control (lower = more inhibition) [11] | activity change, negative = inhibition [5] | remaining parasite growth % (stronger effect = lower value) [12] [%] | activity, percent of control [13] [%] | remaining proliferation (% of control), lower = more inhibition [14] [%]
NC[C@H]1O[C@H](O[C@H]2[C@@H](O)[C@@H](O[C@H]3O[C@H](CO)[C@@H](O)[C@H](N)[C@@H]3O)[C@H](N)C[C@@H]2N)[C@H](N)C[C@H]1O | 78% | 88.3% | 200% | 123% | inactive | inactive | inactive | inactive | inactive |  |  |  |  |  | 
CCC(C)CCCCC(=O)N[C@@H](CCN)C(=O)NC(C(=O)N[C@H](CCN)C(=O)N[C@@H]1CCNC(=O)C([C@@H](C)O)NC(=O)[C@@H](CCN)NC(=O)[C@@H](CCN)NC(=O)[C@@H](CC(C)C)NC(=O)[C@H](Cc2ccccc2)NC(=O)[C@H](CCN)NC1=O)[C@@H](C)O (stereo partly drawn) ({Octanoyl(6-Me)}-[Dab][ξThr(3R)][dDab][dDab][Dab]F[dL][dDab][dDab][ξThr(3R)]; lactam 4-C) |  | 96.2% | 172% | 116% | inactive | inactive | inactive |  | inactive | 407% |  |  |  |  | 
CN(N=O)C(=O)N[C@H]1C(O)OC(CO)[C@@H](O)[C@H]1O (stereo not given in full) | 114% | 68.3% | 97.4% | 96.8% | inactive |  | inactive | inactive | inactive | 81.6% | 93.8% |  |  |  | 
COc1ccc(C=Cc2cc(OC)c(OC)c(OC)c2)cc1NC(=O)[C@H](N)CO | 79.9% | 85.5% | 6.82% | 7.97% | inactive |  | 0.0023 µM (active) | 0.0033 µM (active) | 0.0042 µM (active) |  | 75.1% |  |  |  | 
COc1cc(C)c(C=CC(C)=CC=CC(C)=CC(=O)O)c(C)c1C | 85.9% | 83.1% | 336% | 94.9% | inactive | inactive | inactive |  | inactive | 85.8% |  |  |  |  | 
C[C@H](NC(=O)C(C#N)=Cc1cccc(Br)n1)c1ccccc1 | 33.4% | 22% | 5.54% | 4.37% | inactive | inactive | 16.6 µM (active) |  | 16.6 µM (active) | 59.1% |  |  |  |  | 
CCC(C=C[C@@H]1OC(=O)C=C[C@H]1C)=C[C@H](C)CC=CC(C)=C[C@@H](C)C(=O)[C@@H](C)[C@H](O)[C@@H](C)CC(C)=CC(=O)O |  | 577% [at 1.06 µM] | 5.63% [at 1.72 µM] | 5.92% [at 1.72 µM] |  |  | 0.022 µM (active) | 0.022 µM (active) | 0.0156 µM (active) | 402% [at 1.06 µM] | 97.4% [at 1.06 µM] | 14.9% [at 1.73 µM] (inactive) |  |  | 
CC(=O)O[C@H]1C[C@@H]2CC[C@H]3[C@H]4C[C@H]([N+]5(C)CCCCC5)[C@@H](OC(C)=O)[C@@]4(C)CC[C@@H]3[C@@]2(C)C[C@H]1[N+]1(C)CCCCC1 |  |  | 232% | 120% | inactive |  | 1.32 µM (active) | 1.05 µM (active) | 2.64 µM (active) |  |  |  |  |  | 
C#C[C@]1(O)CC[C@@H]2[C@@H]3CCC4=CC(=O)CC[C@@H]4[C@H]3CC[C@@]21CC | 51.5% | 61.1% | 146% | 114% | inactive | inactive | inactive |  | inactive | 28% |  |  |  |  | 
C[C@H]1C[C@H]2[C@@H]3CCC4=CC(=O)C=C[C@]4(C)[C@@H]3C(=O)C[C@]2(C)[C@@]1(O)C(=O)CO |  | 86.6% | 87.7% | 108% | inactive | inactive | inactive |  | inactive | 63% | 97.9% |  |  |  | 
COc1cc(C=CC(=O)CC(=O)C=Cc2ccc(O)c(OC)c2)ccc1O | 16.5% [at 57.5 µM] | 2.99% [at 57.5 µM] | 5.74% [at 92.2 µM] | 5.08% [at 92.2 µM] | inactive |  | 7.62 µM (active) | 21.5 µM (active) | 6.05 µM (active) | 4.86% [at 57.5 µM] | 7.94% [at 57.5 µM] |  | -1.44 | -0.402 | 0.164
CCCc1nc(C(C)(C)O)c(C(=O)O)n1Cc1ccc(-c2ccccc2-c2nn[nH]n2)cc1 | 84.2% | 61.6% | 110% | 103% | inactive | inactive | inactive |  | inactive | 87.7% | 93.7% |  |  |  | 
N#CC(=C(O)c1ccc(Cl)cc1Cl)c1nc2cc(Cl)ccc2c(=O)[nH]1 | 99% | 74% | 34.3% | 95.9% | inactive |  | inactive | inactive | inactive | 36.6% | 99.7% |  |  |  | 
C[C@H](NC(=O)[C@@H](O)c1cc(F)cc(F)c1)C(=O)N[C@@H]1C(=O)N(C)c2ccccc2-c2ccccc21 | 27.7% | 8.44% | 165% | 103% | inactive |  | inactive | 20.9 µM (active) | inactive | 11% |  |  |  |  | 
COC1=C2C[C@@H](C)C[C@H](OC)[C@@H](O)[C@@H](C)C=C(C)[C@H](OC(N)=O)[C@@H](OC)C=CC=C(C)C(=O)NC(=CC1=O)C2=O | 11.9% | 3.98% | 3.44% | 4.06% | inactive |  | 0.59 µM (active) | 0.59 µM (active) | 0.372 µM (active) | 5.43% | 5.64% |  |  |  | 
NC1=N[C@H]2[C@H](CS[C@H]2CCCCC(=O)O)N1 |  |  | 175% [at 23.2 µM] | 126% [at 23.2 µM] | inactive |  | inactive | inactive | inactive |  |  |  |  |  | 
C[C@@H](Cc1cc2c(c(C(N)=O)c1)N(CCCO)CC2)NCCOc1ccccc1OCC(F)(F)F | 58.3% | 85.9% | 183% | 97.3% | inactive |  | inactive | inactive | inactive | 48.1% | 84% |  |  |  | 
Nc1nc(=O)n([C@H]2CSC(CO)O2)cc1F (stereo not given in full) | 160% | 250% | 249% | 102% | inactive |  | inactive | inactive | inactive | 399% | 99.2% |  |  |  | 
CS[C@H]1SC[C@@H]2C(=O)N(C)[C@H](C(C)C)C(=O)OC[C@H](NC(=O)c3cnc4ccccc4n3)C(=O)N[C@H](C)C(=O)N(C)[C@@H]1C(=O)N(C)[C@H](C(C)C)C(=O)OC[C@H](NC(=O)c1cnc3ccccc3n1)C(=O)N[C@H](C)C(=O)N2C | 7.64% | 10.7% | 3.67% | 5.19% | inactive | inactive | 0.0019 µM (active) |  | 0.0019 µM (active) | 7.68% | 5.94% |  |  |  | 
Cc1ccc2nc(NCCN)c3ncc(C)n3c2c1 | 33.4% | 81.1% | 2.46% | 3.39% | inactive |  | 6.62 µM (active) | 4.18 µM (active) | 9.35 µM (active) | 63.3% | 41.2% |  |  |  | 
O=C(C=Cc1ccc(CN(CCO)CCc2c[nH]c3ccccc23)cc1)NO | 8.38% | 2.54% | 4.89% | 3.46% | inactive |  | 0.209 µM (active) | 0.187 µM (active) | 0.148 µM (active) | 4.37% | 6.71% |  |  |  | 
CN(C)c1ccc2cc(C(=O)N[C@@H](CCCN=C(N)CCl)C(=O)NCc3ccccc3)ccc2c1 | 9.19% | 9.16% | 1.99% | 2.66% | 20.9 µM (active) |  | 0.833 µM (active) | 11.8 µM (active) | 9.35 µM (active) | 5.85% | 8.25% |  | 6.68 | 11.8 | -0.673
C[N+](C)([O-])CCNc1ccc(NCC[N+](C)(C)[O-])c2c1C(=O)c1c(O)ccc(O)c1C2=O |  |  | 105% | 19.7% | inactive | inactive | 18.7 µM (active) |  | 20.9 µM (active) |  | 13.5% |  |  |  | 
